# Compound activity from PubChem.
# Most compounds without a hit are left out; they make up all but 3.1% or so of the library.
# uPA generation: cell surface uPA generation inhibition. AID 540303. hit rate 0.31% among 330,000. Potency, µM (top dose mostly 38.3 µM), without a hit: at the top dose activity change, negative = inhibition, usual class: inhibitors. cell surface uPA generation assay, qHTS; active means well fitted inhibition curve with a large enough effect; inconclusive means small, poorly fitted or top-dose-only effect; inactive means no such curve, though single readings can be large or run the other way; tested in mouse RAW 264.7 cells; further: potency means the concentration at half of the fitted maximal effect; on the % scale 0 is the no-effect control and ±100 the full control effect; nearly all actives have a fitted effect of over 55% in size
# TSHR antag: antagonists of human thyroid stimulating hormone receptor; P16473; TSHR-expressing cells, TSH-stimulated cAMP HTRF, 2 h; active compounds read low; activity change, negative = inhibition, % at 11.5 µM; hit rate 0.2% among 330,000;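 active means activity change below a set negative limit, meaning inhibition stronger than a set level, cut at about -70% in these data; inconclusive means activity change between two set negative limits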; further: on the % scale 0 is the no-effect control and ±100 the full control effect
# Target sequence (P16473 whole entry, looked up): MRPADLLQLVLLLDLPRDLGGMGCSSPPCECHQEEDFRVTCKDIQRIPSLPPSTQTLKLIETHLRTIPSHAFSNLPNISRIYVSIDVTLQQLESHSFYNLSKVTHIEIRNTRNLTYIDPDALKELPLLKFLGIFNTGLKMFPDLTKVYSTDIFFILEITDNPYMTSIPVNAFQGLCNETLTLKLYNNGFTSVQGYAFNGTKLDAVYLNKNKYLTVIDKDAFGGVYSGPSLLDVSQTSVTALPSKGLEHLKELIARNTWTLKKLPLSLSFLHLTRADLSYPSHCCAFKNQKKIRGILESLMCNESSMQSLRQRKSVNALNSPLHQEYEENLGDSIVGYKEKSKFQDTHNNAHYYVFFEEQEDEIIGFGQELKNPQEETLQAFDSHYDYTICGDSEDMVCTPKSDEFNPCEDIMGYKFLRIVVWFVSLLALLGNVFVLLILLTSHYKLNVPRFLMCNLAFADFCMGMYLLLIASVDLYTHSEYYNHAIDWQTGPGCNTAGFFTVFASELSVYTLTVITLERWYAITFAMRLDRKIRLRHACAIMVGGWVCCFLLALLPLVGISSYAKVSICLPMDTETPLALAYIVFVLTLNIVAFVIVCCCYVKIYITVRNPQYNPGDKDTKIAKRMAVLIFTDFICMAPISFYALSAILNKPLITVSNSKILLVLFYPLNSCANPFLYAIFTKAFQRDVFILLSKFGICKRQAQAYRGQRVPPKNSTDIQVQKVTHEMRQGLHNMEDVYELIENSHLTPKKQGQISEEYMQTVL
#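 Antagonism was scored as loss of TSH-driven cAMP in TSHR cells, stimulated with 4nM TSH (EC80) for 2 hours at 37 deg C and detected by homogeneous HTRF competition immunoassay.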
# VDR inhibitor: inhibitors of human vitamin D receptor. P11473. VDR-SRC2-3 peptide fluorescence polarization, 2 h. Potency, µM, for inactives: max response, negative = inhibition, most hits filed as inhibitors. hit rate 0.93% among 400,000; further: potency means the concentration at half of the fitted maximal effect; on the % scale 0 is the no-effect control and ±100 the full control effect
#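 Inhibition of the VDR/SRC2-3 peptide interaction is quantified by fluorescence polarization. Compounds (23 nl, pintool) incubate with the reagents for 2 hours at ambient room temperature.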
# PTAP TSG101 blk: blocks PTAP/TSG101 interaction to inhibit HIV-1 budding; Q99816; Fluorescence polarization, FITC-PTAP peptide / Tsg101 binding; Potency, µM (titrated, usually from 115 µM), without a hit: at the top dose activity change, negative = inhibition, hits mostly inhibitors; 340,000 tested, under 10 active; AID 493005; active means well fitted inhibition curve with a large enough effect in the main read-out, with a control signal flat, not every such curve was filed as active; inconclusive means small, poorly fitted or top-dose-only effect, or effect the other way, or a change in a side signal; inactive means no such curve, though single readings can be large or run the other way; further: potency means the concentration at half of the fitted maximal effect; % of control where 0% means no effect
#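 FP read-out: FITC-PTAP peptide, 50 nM final, binding Tsg101 binding domain, 10 uM final; 20 min, r.t.; 10 mM HEPES pH 7.5, 0.15 M NaCl, 0.01% Tween 20, 3 mM EDTA, 0.1 mM TCEP.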
# PLK1 PBD inh: inhibitors of human PLK1 polo-box domain binding. P53350. Plk1 PBD binding of FITC phosphopeptide, fluorescence polarization. Potency, µM, without a hit: max response, negative = inhibition, actives largely listed as inhibitors. hit rate 2.8% among 360,000; further: potency means the concentration at half of the fitted maximal effect; series mostly up to about 57 µM; on the % scale 0 is the no-effect control and ±100 the full control effect; nearly all actives have a fitted effect of over 65% in size
# An asterisk follows results filed as active; ? = inconclusive; . = no result given; ! = a repeat was not active. Unless noted, the call rests on the fitted dose curve; in most records, active means well fitted curve in the direction sought with a large enough effect; inconclusive means small, poorly fitted or top-dose-only effect, or another doubt; inactive means no such curve, though single readings can be large; an effect the other way counts as inactive or inconclusive.
SMILES,uPA generation,TSHR antag,VDR inhibitor,PTAP TSG101 blk,PLK1 PBD inh
O=c1c2ccccc2sn1-c1ccccc1F,.,.,.,.,3µM*
Cn1cc(CN2CCCC(C(=O)Nc3ccc(-c4cccc(F)c4)cc3)C2)cn1 (stereo not drawn),8.9µM*,-7,-4%,-5%,-11%
N/C(=N\OC(=O)/C=C/c1ccccc1)c1ccncc1,-19%,-20,-3%,-3%,5%
Cc1cc(N2C(=O)C(O)=C(C(=O)c3cc4ccccc4o3)C2c2ccc(Br)cc2)no1 (stereo not drawn),-1%,27,?,-17%,21µM*
COC(=O)c1ccc(NC(=O)CN2C(=O)c3cccc4cccc2c34)cc1,.,.,-16%,.,.
NNc1ccc(Cl)c(C(=O)O)c1,8%,0,-28%,-5%,30µM*
COc1cc([N+](=O)[O-])cc2sc(NC(C)=O)nc12,10µM*,-5,11%,-5%,-22%
Cc1cc(C(=O)NNC(=S)NCc2ccco2)n(C)n1,2%,1,?,-1%,21µM*
O=C1ON=C(c2ccccc2)/C1=C/c1ccc(O)c(O)c1,?,-1,45µM*,-5%,?
CCOc1ccc(C2NC(=O)C(C#N)=C(S)N2c2ccc(C)cc2)cc1OC (stereo not drawn),-2%,-6,18µM*,-5%,-24%
CS(=O)(=O)Nc1cccc(-c2nc(Nc3ccc(F)cc3)c3ccccc3n2)c1,.,.,3%,.,.
CCC(C(=O)NCCc1ccc(Cl)cc1)n1nc(C)c2c(C)n(-c3ccccc3)nc2c1=O (stereo not drawn),.,.,8%,.,.
CCN(CC)c1ccc(NC(=O)c2c(C)nn(-c3ccc(F)cc3)c2-n2cccc2)c(C)c1,.,.,-3%,.,.
CC(C)C[C@H]1CN([C@@H](CC(C)C)CN2CCCC2CN2C(=S)NC[C@@H]2Cc2ccccc2)C(=S)N1CCc1ccccc1 (stereo partly drawn),.,.,.,.,-9%
O=c1[nH]c(=S)[nH]c2c1C(c1ccc(F)cc1)OC(CCC(F)(F)F)C2 (stereo not drawn),.,.,.,.,0%
Cc1sc(NC(=O)c2cc(-c3ccc(Cl)cc3)nc3ccccc23)c(C(N)=O)c1C,-4%,5,-10%,1%,13µM*
COc1ccc(Cl)cc1NC(=O)c1ccccc1C,-4%,-28,-13%,-6%,-3%
CCCC[C@@H](C=O)NC(=O)[C@H](CC(C)C)NC(=O)OCc1ccccc1,.,.,35µM*,.,.
COC(=O)C(CC(=O)O)NCc1ccco1 (stereo not drawn),6%,4,-13%,-3%,12µM*
CC(C)CN1C(=O)c2ccc(C(=O)Nc3ccc(O)cc3C(=O)O)cc2C1=O,10%,-8,-9%,-2%,-5%
COc1ccc(OC)c(-c2cc(C(=O)NC(C)c3ccccc3)no2)c1 (stereo not drawn),.,.,3%,.,.
CC(c1ccccc1)N1C(=O)c2ccc(C(=O)Nc3ccccc3C(=O)O)cc2C1=O (stereo not drawn),-1%,-14,-20%,-6%,24µM*
Oc1ccc(-c2cn3ccccc3n2)cc1,4µM*,-7,9%,4%,-3%
O=C(Nc1ccc(Cc2ccncc2)cc1)C1CCC(N2C(=O)C3C4C=CC(C5CC45)C3C2=O)CC1 (stereo not drawn),-5%,-23,4%,-6%,-5%
COc1ccccc1Cc1c(C(C)(C)C)nc2ccc(C)cn12,.,.,.,.,0%
SMILES,uPA generation,TSHR antag,VDR inhibitor,PTAP TSG101 blk,PLK1 PBD inh
Cc1cccc(NC(=O)CC2SC(=O)N(c3ccccc3)C2=O)c1 (stereo not drawn),2%,5,?,-8%,15µM*
Cc1cc(C)n2nc(C(=O)OCC(=O)NNC(=O)c3ccc(Cl)cc3)nc2n1,1%,0,-4%,-3%,-13%
COc1ccc(CCNC(=O)CSc2ncc3c(n2)-c2cc(Cl)ccc2N(Cc2ccccc2)S3(=O)=O)cc1OC,.,.,-2%,.,.
Cc1cc(C)c2nc(N3C(=O)C(O)=C(C(=O)c4ccco4)C3c3ccco3)sc2c1 (stereo not drawn),0%,100,?,-2%,11µM*
CCC(C)Oc1cc(-c2ccnc(Nc3cccc(Cl)c3)n2)ccn1 (stereo not drawn),?,-3,?,1%,24µM*
O=S(=O)(Nc1ccc(S(=O)(=O)N2CCOCC2)cc1)c1ccc(Br)cc1,1%,-7,7%,-3%,-5%
N#CCCCC#Cc1ccc2c(c1)COc1c3ccccc3nn1-2,10µM*,-24,9%,.,-8%
COc1ccccc1CNc1ccc(-c2nc(-c3ccco3)no2)cc1[N+](=O)[O-],.,.,19%,.,.
C=CCN1C(=O)C(=O)N(Cc2nc3ccccc3s2)C1=O,-2%,-3,7%,-1%,-7%
Cc1cc(Cl)c2oc(C(=O)N(C)CCc3cnn(C)c3)c(C)c2c1,-12%,3,-27%,-4%,24µM*
COC(=O)CCC(=O)OC1(C)C(=O)C2=CN(C3CC3)C(c3ccc(OC)cc3)=CC2=C(Br)C1=O (stereo not drawn),7%,.,?,-8%,27µM*
CC(=O)c1nnn(-c2ccc([N+](=O)[O-])cc2C)c1C,-2%,0,-8%,-5%,24µM*
COc1cccc2cc(-c3cn4c(n3)sc3cc(F)ccc34)c(=O)oc12,.,.,14%,.,.
Cc1cc(C)n2c(SCC(=O)NCc3ccc4c(c3)OCO4)nnc2n1,6%,-5,?,-9%,24µM*
CCC(CC)C(=O)NCc1ccccc1Cl,-9%,10,10%,-2%,-7%
Cc1ccc(C(=O)N/N=c2\oc3ccccc3cc2C(N)=O)cc1,-1%,-8,11%,-1%,-2%
COc1ccc2c(ccc[n+]2[O-])c1,-1%,.,-7%,-2%,-4%
O=C(Cc1ccccc1)NCc1ccc2c(c1)OCO2,0%,1,-3%,-2%,-9%
Cc1ccc(Cl)cc1N1CCN(C(=O)C2CCN(Cc3nc(-c4ccc(Cl)cc4)oc3C)CC2)CC1,.,.,-15%,.,.
Cc1nn(C)c2c1c(C(F)(F)F)cc(=O)n2C(C)C(=O)NCCC(C)C (stereo not drawn),.,.,15%,.,.
COc1ccc(C(=O)Nc2ccccc2C(=O)NC(C)C)cc1OC,-1%,5,?,0%,27µM*
Cc1c(CN2CCCC(C(=O)Nc3cccc(-n4cccn4)c3)C2)cnn1C (stereo not drawn),7.9µM*,7,-14%,1%,3%
CCOc1ccccc1NC(c1nnc(-c2ccccc2)o1)c1ccc(F)cc1Cl (stereo not drawn),.,.,0%,.,.
Cc1ccc(S(=O)(=O)N2[C@@H](c3ccc(Cl)c(Cl)c3)C(C(=O)O)=C[C@H]2CC2CCCC2)cc1,-12%,3,-28%,-2%,21µM*
CCC(C)C(=O)Nc1nnc(CCc2ccccc2)s1 (stereo not drawn),0%,36,?,-1%,24µM*
CCc1nc2ccc(C(=O)NCCC(C)C)cn2c1N(CC)CCOC,.,.,.,.,0%
CCS(=O)(=O)Nc1cccc(C2=NN(S(=O)(=O)c3ccccc3)C(c3ccco3)C2)c1 (stereo not drawn),-6%,-1,30%,3%,-7%
O=[N+]([O-])c1ccc(S(=O)(=O)NN=Cc2ccc(Cl)c(Cl)c2)cc1,2%,.,50µM*,-4%,11µM*
